Out of some 10,000 compounds screened, about 320 (3.2%) were called active. Rule as the data show it: active = CPE inhibition mostly above about 9.1% (no sharp cut-off); inactive = mostly below about 7.2%. What follows is part of a selection rich in actives, with near analogues and random picks from the rest.
assay: Dengue virus cytopathic effect inhibitors, cell-based, CPE readout, HTS (AID 540333); settings: Dengue virus CPE inhibition in host cells, at 20 µM; stronger effect = higher value

Compound	CPE inhibition
COC(=O)C(C)Sc1ncnc2c1c(-c1ccccc1)cn2-c1ccc(OC)cc1 (stereo not given)	2.83% (inactive)
O=C(Nc1cc(Cl)ccc1Oc1ccccc1)c1ccc(F)cc1	7.54% (active)
CCN1C(=O)[C@H]2[C@@H](c3ccc(C)cc3)N3C(=O)N(c4ccccc4)C(=O)[C@@]3(CC)[C@H]2C1=O	inactive
Cc1ccc(S(=O)(=O)NCCC(c2ccccc2)c2ccco2)cc1 (stereo not given)	inactive
CCOC(=O)[C@@H]1[C@H]2COc3cc(OC)ccc3[C@H]2N2C(=O)N(c3ccc(F)cc3)C(=O)[C@@]12C	2.49% (inactive)
CC(=O)N1c2ccccc2[C@H](C)[C@H]1C	inactive
O=C(Nc1cccc(Cl)c1)c1ccc(Cn2cc(Cl)cn2)cc1	inactive
CCOC(=O)CSc1ncnc2c1c(-c1ccccc1)cn2-c1ccc(OC)cc1	2.07% (inactive)
Cc1ccc(SCC(=O)c2c(C)[nH]c3ccccc23)cc1	inactive
Cc1ccccc1CSCC(=O)Nc1ccccc1-c1ccccc1	2.64% (inactive)
Nc1c(C(=O)c2ccc(Cl)cc2)sc2nc3c(cc12)CCC3	7.59% (inactive)
Cc1cc(C)cc(NC(=O)C(OC(=O)c2ccc([N+](=O)[O-])o2)c2ccccc2)c1 (stereo not given)	0.445% (inactive)
COc1ccc(NC(=S)N(CCN(C)C)C(C)c2ccco2)cc1 (stereo not given)	1.96% (inactive)
COc1cccc(-c2c(-c3cc(OC)cc(OC)c3)n(C)c3ccc(-c4cccc5[nH]ccc45)cc23)c1	4.01% (inactive)
Cc1nnc(SCC(=O)NC(C)(C)C)n1C1CCCCC1	inactive
Cc1ccc(S(=O)(=O)N/N=C2/CCCCC2C2CCCCC2)cc1[N+](=O)[O-] (stereo not given)	0.01% (inactive)
O=C(C[n+]1cc(-c2ccccc2)n2c1CCC2)N1c2ccccc2Sc2ccccc21	2.94% (inactive)
Cn1c(=NC(=O)c2ccccc2[N+](=O)[O-])sc2cc(S(C)(=O)=O)ccc21	2.59% (inactive)
Fc1ccc2nc(Nc3nc4c(F)cc(F)cc4s3)sc2c1	1.16% (inactive)
CC(C)(C)CNC(=O)c1cccc2c1C(=O)c1ccc(N3CCCC3)cc1S2(=O)=O	0.02% (inactive)

Compound	CPE inhibition
Cc1ccc(S(=O)(=O)NNC(=S)NC(=O)c2ccc([N+](=O)[O-])cc2)cc1	inactive
COc1cc(NS(=O)(=O)c2ccc(Cl)cc2)c(C(=O)O)cc1OC	0.06% (inactive)
Cc1ccc(SCc2cc(=O)[nH]c(Nc3nc(C)c4ccc(C)cc4n3)n2)cc1	2.63% (inactive)
C/C(=N\Nc1ccccn1)c1ccc(S(=O)(=O)NCc2ccco2)cc1	inactive
COc1cc(/C=N/NS(=O)(=O)c2ccccc2)ccc1OS(=O)(=O)c1ccc(C)cc1	0.62% (inactive)
O=C(NCC1CCCO1)C(c1cccs1)N(Cc1ccccc1Cl)C(=O)c1ccc(-c2ccccc2)[nH]1 (stereo not given)	16.9% (active)
CCC1Nc2ncnc(N3CCN(c4ccccc4)CC3)c2N(Cc2ccc(Br)cc2)C1=O (stereo not given)	11.1% (active)
Cc1ccccc1NC(=O)CSc1nc(N)c2c3c(sc2n1)CSC(C)(C)C3	15.7% (active)
COc1ccccc1-c1nnc(NC(=O)C2=COCCO2)o1	0.3% (inactive)
O=C(C[n+]1cc(-c2ccccc2)n2c1CCC2)Nc1nc(-c2ccccc2)cs1	4.34% (inactive)
S=C(Nc1ccc(Oc2ccc(NC(=S)NC3CCCCC3)cc2)cc1)NC1CCCCC1	25.8% (active)
C/C(=N\NC(=O)CNc1cccc(C(F)(F)F)c1)c1cccc(Br)c1	7.08% (inactive)
CN(CC(=O)Nc1ccc(Cl)cc1)c1ccc(S(=O)(=O)N2CCCCC2)cc1[N+](=O)[O-]	13% (active)
Cc1ccc(-c2nn(-c3ccccc3)cc2C(=O)OCC(=O)Nc2ncc(Cl)cc2Cl)cc1	0.085% (inactive)
CCCN1C(=O)/C(=N\OCC(=O)Nc2ccc(C(C)C)cc2)c2ccccc21	8.8% (inactive)
CC1=NN(c2ccccc2)C(=O)/C1=C/c1ccc[nH]1	inactive
COc1ccc([C@H]2CC(=O)C=C(c3cc(C(F)(F)F)cc(C(F)(F)F)c3)C2)cc1	inactive
COc1ccc(COc2cc(-c3cccc(OC)c3)nc3ccc(NC(=O)c4ccc(Cl)cc4)cc23)cc1	4.84% (inactive)
CN(CC(=O)Nc1ccc(S(=O)(=O)N2CCCC2)cc1)Cc1ccc(Cl)cc1	0.055% (inactive)
COc1ccc(NC(=O)C(c2cc3c(cc2[N+](=O)[O-])OCO3)N(C)c2ccccc2)cc1 (stereo not given)	1.73% (inactive)

Compound	CPE inhibition
O=C1C=C(c2ccc(Cl)c(C(F)(F)F)c2)C[C@@H](c2ccc3c(c2)OCO3)C1	7.58% (inactive)
CCn1cc([N+](=O)[O-])c(C(=O)Nc2ccn(C34CC5CC(CC(C5)C3)C4)n2)n1	0.05% (inactive)
CC[C@@]12C(=O)N(c3cccc(Br)c3)C(=O)N1[C@H](c1cccc(C)c1)[C@@H]1C(=O)N(Cc3ccccc3)C(=O)[C@@H]12	12.7% (active)
O=C(NC(Cc1c[nH]c2ccccc12)C(=O)OCC(=O)c1cccc2ccccc12)c1cccs1 (stereo not given)	inactive
COc1cc(C#Cc2c(C=O)n(C)c3ccccc23)cc(OC)c1	8.36% (active)
NS(=O)(=O)c1cccc(NC(=O)CSc2ncc(C(F)(F)F)cc2Cl)c1	3.56% (inactive)
Cc1ccccc1Nc1nc(N)nc(COC(=O)c2ccc(O)cc2)n1	inactive
Cc1ccc(NC(=O)C(c2ccc(Cl)cc2Cl)N2CCCC2)cc1 (stereo not given)	11.5% (active)
O=C(Nc1cccc(Cl)c1)c1ccc(F)c(S(=O)(=O)NCc2cccs2)c1	11.8% (active)
CC/C(=N\N=C1\SC(C)C(=O)N1Cc1ccco1)c1ccccc1 (stereo not given)	22.7% (active)
O=C(CNC(c1ccccc1)c1ccccc1)Nc1ccccc1-c1ccccc1	25.7% (active)
COc1ccc(C(=O)/C(C#N)=N/Nc2ccccc2[N+](=O)[O-])cc1	1.92% (inactive)
CC/C(=N\NC(=O)C(N)=O)c1ccccc1O	inactive
Cc1ccc(COc2cccc3c2CCN(Cc2ccc(F)cc2)C3=O)cc1	23% (active)
CC1(C)CC(NC(=O)C(Cl)(Cl)Cl)CC(C)(C)N1	inactive
Cc1ccc(C(=O)O/N=C(\N)c2cccnc2)cc1[N+](=O)[O-]	1.06% (inactive)
COc1cc(/C(C)=N/NC(=S)NC(C)C)cc(OC)c1OC	inactive
COc1ccccc1-c1coc2cc(OCC(=O)OCc3ccccc3)ccc2c1=O	inactive
O=C1CCCc2c1cc(-c1ccccc1)n2-c1ccc(O)cc1	1.72% (inactive)
COc1ccc(CNc2nc(-c3ccccc3)nn2C(=O)c2ccc([N+](=O)[O-])cc2)cc1	inactive

Reference: PubChem BioAssay AID540333 (Southern Research Specialized Biocontainment Screening …, 2011)
